Experimental data as given in PubChem BioAssay (Tox21).
Inconclusive results are not listed. Entries that show only a call come without a potency. Active and inactive are the calls of the source. Calls come from the whole dose curve; as a rule, active = well fitted activation curve with a large enough effect in the repeat runs; inconclusive = weak or mixed curves; inactive = flat fitted curve, though single readings scatter.

experiment: A CellTox Green Cytotoxicity Assay to monitor cytotoxicity in HEK293 cells - 8 hour (AID 1224884); conditions: CellTox Green fluorescence; series mostly up to 76.8 µM; note: nearly all actives have a fitted effect of over 35% in size
Text: National Center for Advancing Translational Sciences [NCATS]
NIH Chemical Genomics Center [NCGC]
U.S. Environmental Protection Agency [EPA]
National Institutes of Environmental Health Sciences [NIEHS]
National Toxicology Program [NTP]
Cell-based models are critical for drug discovery. Determining the natural cytotoxic effects resulting from test compounds is an essential research activity. A CellTox Green Cytotoxicity Assay to monitor cytotoxicity in real time of continues cell culture during 40 hours of the compound treatment was used to screen Tox21 10K library compounds in Hek293 cells. CellTox Green Cytotoxicity Assay is a nonlytic, homogeneous, biofluorescent method to measure cytotoxicity in cell culture after experimental manipulation. The assay system uses a proprietary asymmetric cyanine dye that is excluded from viable cells but preferentially stains the dead cell's DNA. […] Viable cells produce no appreciable increases in fluorescence. Therefore, the fluorescence signal produced by the binding interaction with dead cell DNA is proportional to cytotoxicity.
The mixture of Hek293 cell suspension and reagents were dispensed at 600cells/6 ul/well in 1536-well tissue culture treated black solid bottom plates using a Multidrop dispenser. After the assay plates were incubated at a 37 C/5% CO2 incubator for 5 hours, 23 nL of compounds dissolved in DMSO, positive and negative controls was transferred to the assay plate by a pintool work station. The plates were incubated at 37 C for 40 hours. The fluorescence intensity were measured at 0h, 8h, 16h, 24h, 32h and 40h time points using ViewLux plate reader during compound treatment.

| SMILES | Potency | cytotoxicity increase |
| --- | --- | --- |
| O=C(NCCCN1CCOCC1)c1ccc(Cl)cc1 | inactive | – |
| C=CCCCCCCCCCCCCCCCC | – | -6.36% [at 6.97 µM] (inactive) |
| CCCCCCCCCCCC(=O)[O][Sn]([CH2]CCC)([CH2]CCC)[O]C(=O)CCCCCCCCCCC | inactive | – |
| CCCCC(CC)C(=O)OCCOCCOCCOCCOC(=O)C(CC)CCCC (stereo not given) | inactive | – |
| C=CC(=C)CCCC(C)(C)OC(C)=O | inactive | – |
| CCCc1c(OCCCOc2ccc(OCC(=O)O)cc2)ccc(C(C)=O)c1O | inactive | – |
| CCCCCCCCCCCCCCCCBr | – | -1.67% [at 15.8 µM] (inactive) |
| CC(C)(C)C(=O)O | inactive | – |
| Cc1nc2ccccc2s1 | inactive | – |
| O=C(O)c1c(O)c(-c2ccccc2)nc2ccccc12 | inactive | – |
| O=C(O)Cc1ccc(-c2ccccc2)cc1 | inactive | – |
| C=CC(=O)NCOCC(C)C | inactive | – |
| c1ccc(COCc2ccccc2)cc1 | inactive | – |
| COc1cc2c(cc1OC)-c1cc(=Nc3c(C)cc(C)cc3C)n(C)c(=O)n1CC2 | inactive | – |
| O=C(CCCN1CCC(O)(c2ccc(Br)cc2)CC1)c1ccc(F)cc1 | inactive | – |
| CC1CN(c2cc3c(cc2F)c(=O)c(C(=O)O)cn3-c2ccc(F)cc2F)CCN1 (stereo not given) | – | 1.21% [at 6.97 µM] (inactive) |
| CCCCCCCC/C=C\CCCCCCCC(=O)OC(CO)CO | inactive | – |
| CCOc1cc(N)c(Cl)cc1C(=O)NCC1CN(Cc2ccc(F)cc2)CCO1 (stereo not given) | inactive | – |
| CC(C)CCCCCOC(=O)CCCCC(=O)OCCCCCC(C)C | inactive | – |
| O=C1NCCN1 | inactive | – |

| SMILES | Potency | cytotoxicity increase |
| --- | --- | --- |
| C=CCOC(=O)/C=C\C(=O)OCC=C | inactive | – |
| COC(OC)(C(=O)c1ccccc1)c1ccccc1 | inactive | – |
| O=C(CCC1CCN(Cc2ccccc2)CC1)c1ccc2c(c1)NCCCC2 | inactive | – |
| Cc1cc(O)c(C(C)C)cc1Cl | inactive | – |
| N#C/C(=C1/SC[C@@H](c2ccc(Cl)cc2Cl)S1)n1ccnc1 | inactive | – |
| O=C(c1ccc(O)cc1)c1ccc(Cl)cc1 | inactive | – |
| CC1=C(C=O)C(C)(C)CCC1 | inactive | – |
| Cn1c(=O)c2c(ncn2CC(=O)O)n(C)c1=O | inactive | – |
| CCCOC(=O)c1ccc(N)cc1 | inactive | – |
| Fc1ccccc1[C@@H](F)COC1CCC(Nc2ncnc3[nH]ncc23)CC1 (stereo not given in full) | inactive | – |
| CCCCC(CC)COC(=O)COc1ccc(Cl)cc1C (stereo not given) | inactive | – |
| CC(=O)Nc1ccc(N)cc1 | inactive | – |
| CN1CCN(CCCN2c3ccccc3Sc3ccc(S(=O)(=O)N(C)C)cc32)CC1 | inactive | – |
| Cc1oncc1C(=O)Nc1ccc(C(F)(F)F)cc1 | inactive | – |
| CCn1cc(C(=O)O)c(=O)c2cc(F)c(N3CCNCC3)nc21 | inactive | – |
| O=C(O)c1ccc(CO)o1 | inactive | – |
| CCC(Cc1ccccc1)(C(=O)c1ccc(N2CCOCC2)cc1)N(C)C (stereo not given) | inactive | – |
| NC(=O)Nc1ccc(Cl)cc1 | inactive | – |
| Fc1c(F)c(F)c(Br)c(F)c1F | inactive | – |
| CNC(=O)N(c1ccccc1)c1ccccc1 | inactive | – |
